According to PubChem BioAssay AID1053125 (Broad Institute, 2014):
Measured potencies and affinities stand elsewhere. Active and inactive are the calls of the source.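 Rule for the calls: active = viability loss whose fitted half-maximal concentration is at most twice the top valid tested dose; inconclusive = flat curve with 30 to 70% loss, or poor fit; inactive = the rest.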

assay: viability loss in HepG2 liver cells – cell-based, ATP luminescence, cherry-pick, set 6, cytotoxicity control, dose response (AID 1053125); conditions: ATP luminescence (CellTiter-Glo), 72 h; series mostly up to 26 µM;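 note: negative values mean loss of viability signal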

Question: Which outcome does the source give for CCOC(=O)c1cc2c(=O)n3ccccc3nc2n(CCCOC)c1=NC(=O)c1ccncc1 here?
Answer: inactive

Question: Which outcome does the source give for COCCCn1c(=N)c(C(=O)NC2CCCCC2)cc2c(=O)n3ccccc3nc21 here?
Answer: inactive

Question: For Cc1oc(/N=C/c2ccc(F)cc2)c(C#N)c1C, which outcome is on record?
Answer: inactive

Question: With Cc1ccc(S(=O)(=O)CCC(=O)OCC(=O)Nc2cccc(S(=O)(=O)N3CCCCC3)c2)cc1 as the compound, how does the outcome read?
Answer: inactive

Question: Which outcome does the source give for Cc1nc2ccc(S(=O)(=O)Nc3ccc(-c4nc5cccnc5s4)cc3)cc2s1 here?
Answer: inactive

Question: Which outcome does the source give for COc1ccc(C2C3=C(CC(C)(C)CC3=O)N(C)C3=C2C(=O)CC(C)(C)C3)cc1 here?
Answer: inactive

Question: Which outcome does the source give for N#C/C(=C\c1ccc(N2CCOCC2)o1)C(=O)NCCc1ccccc1 here?
Answer: inactive

Question: Which outcome does the source give for CSc1ccc(Cn2c(C)c(C(=O)NCc3cccc(Cl)c3)sc2=O)cc1 here?
Answer: inactive

Question: With Cc1cc(-c2ccccc2)c2ccc(NC(=O)C(C)(C)C)nc2n1 as the compound, how does the outcome read?
Answer: inactive

Question: Which outcome does the source give for O=c1oc2cc(O)ccc2cc1S(=O)(=O)c1ccccc1 here?
Answer: inactive

Question: With Cc1cccn2c(=O)c3cc(C(=O)NCc4ccc(F)cc4)c(=N)n(CCCN4CCOCC4)c3nc12 as the compound, how does the outcome read?
Answer: inactive

Question: With CC(C)C(=O)Nc1sc2c(c1C(N)=O)CCN(Cc1ccccc1)C2 as the compound, how does the outcome read?
Answer: inactive

Question: For COc1ccc(NC(=O)C2CCC(CNS(=O)(=O)c3cccs3)CC2)cc1 (stereo unspecified), which outcome is on record?
Answer: inactive

Question: With O=C(O)c1cccc(NC(=O)c2cn(-c3ccccc3)nc2-c2cccc(Br)c2)c1 as the compound, how does the outcome read?
Answer: inactive

Question: With CCN1C(=O)c2cccc3c(S(=O)(=O)N(C)C)ccc1c23 as the compound, how does the outcome read?
Answer: inactive

Question: With Clc1cccc(CN2CCN(Cc3nc(CCc4ccccc4)no3)CC2)c1 as the compound, how does the outcome read?
Answer: inactive
